Screening results as filed in PubChem.
RORg inh = ROR gamma (mouse) transcription inhibition; P51450; Drosophila S2 Gal4-RORgamma UAS-luciferase reporter, 20 h; Potency, µM (highest dose often 53.6 µM), without a hit: top-dose activity change, negative = inhibition, usual class: inhibitors; hit rate 5.4% among 310,000; AID 2551; also: nearly all actives have a fitted effect of over 60% in size
Target sequence (P51450 whole entry, looked up, the tested form may be a part): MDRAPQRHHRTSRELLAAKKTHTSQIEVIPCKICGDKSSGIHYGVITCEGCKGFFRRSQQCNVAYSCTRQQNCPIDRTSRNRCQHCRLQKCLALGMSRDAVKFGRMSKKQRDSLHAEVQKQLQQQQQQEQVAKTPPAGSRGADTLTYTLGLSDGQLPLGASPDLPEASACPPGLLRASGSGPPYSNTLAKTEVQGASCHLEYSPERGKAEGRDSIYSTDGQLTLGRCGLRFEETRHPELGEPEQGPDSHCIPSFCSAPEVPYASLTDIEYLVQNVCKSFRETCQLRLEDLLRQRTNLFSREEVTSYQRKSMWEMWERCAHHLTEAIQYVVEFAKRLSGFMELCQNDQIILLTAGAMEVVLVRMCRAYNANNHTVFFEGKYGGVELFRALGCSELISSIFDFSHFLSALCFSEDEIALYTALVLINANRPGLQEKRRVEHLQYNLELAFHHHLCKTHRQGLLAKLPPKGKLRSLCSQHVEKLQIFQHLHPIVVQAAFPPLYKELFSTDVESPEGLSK
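Read-out: Photinus luciferase luminescence; inhibitors lower reporter signal. Insect Schneider cells with Gal4-ROR gamma fusion under metallothionein promoter, UAS reporter; 700 uM final copper sulfate induction, 20 hr, ambient temperature.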
Tau fluor cs = counter-screen for tau fibril formation inhibitors; tau K18 P301L Alexa594 fluorescence, heparin fibrillization; Potency, µM (doses to about 57.7 µM), without a hit: at the highest dose activity change, negative = decrease; hit rate 0.93% among 280,000; also: nearly all actives have a fitted effect of over 55% in size
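Human K18 P301L tau (15 uM unlabeled plus 0.24 uM Alexa 594-labeled, final) in 100 mM sodium acetate pH 7 was mixed with compound and 20 uM heparin and incubated 6 hr at 37 C.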
Tau fibril FP = tau fibrillization inhibition (FP). hit rate 0.39% among 280,000. P10636. Potency, µM (series often up to 57.7 µM), without a hit: at the highest dose activity, negative = inhibition, hits mostly inhibitors. K18 P301L tau heparin fibrillization, Alexa594 FP, 6 h; also: nearly all actives have a fitted effect of over 55% in size
Target sequence (P10636 561-689 P618L limits assumed): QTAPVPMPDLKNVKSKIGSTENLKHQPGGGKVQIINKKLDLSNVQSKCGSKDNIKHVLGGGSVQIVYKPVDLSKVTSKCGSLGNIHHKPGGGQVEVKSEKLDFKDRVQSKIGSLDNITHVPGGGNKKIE
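Heparin (20 uM) drove fibril formation of recombinant tau K18 P301L, 15 uM unlabeled with 0.24 uM Alexa 594 label, for 6 hr at 37 C in 100 mM sodium acetate pH 7. Fluorescence polarization (555/632 nm) read 1 hr after 30 uM ThT.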
Tau fibril ThT = inhibitors of human tau fibril formation, thioflavin T binding; Potency, µM (series often up to 57.4 µM), without a hit: at the highest dose activity, negative = inhibition, hits mostly inhibitors; hit rate 2.1% among 270,000; recombinant tau K18 P301L, heparin-induced fibrillization, ThT fluorescence; AID 1460; also: nearly all actives have a fitted effect of over 55% in size
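Using a mix of unlabeled (15 uM) and Alexa 594-labeled (0.24 uM) tau K18 P301L, heparin-triggered fibrillization over 6 hr at 37 C was scored by ThT fluorescence.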
Gal4-VP16 FLuc = Gal4-VP16 reporter inhibition counter-screen; Drosophila S2 Gal4-VP16 UAS-luciferase, luminescence, 20 h; Potency, µM (top dose mostly 53.6 µM), inactives show at the highest dose activity, negative = inhibition, actives largely listed as inhibitors; hit rate 3.5% among 310,000; AID 2546;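 also: Gal4-VP16 expression switched on by copper sulfate through the metallothionein promoter; nearly all actives have a fitted effect of over 50% in size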
Numbers without * were called inactive; ? = inconclusive; . = no result shown; [ ] = remark or other dose. Rows were chosen to be rich in hits. Some 7.3% of all compounds tested hit in one or more screens of this group. Calls follow the shape of the dose curve; as a rule, active = well fitted curve in the direction sought with a large enough effect; inconclusive = small, poorly fitted or top-dose-only effect, or another doubt; inactive = no such curve, though single readings can be large; an effect the other way counts as inactive or inconclusive. % is scaled to controls: 0 for no effect and ±100 for the full control effect; potency is read from the fitted curve at half-maximal effect.

SMILES	RORg inh	Tau fluor cs	Tau fibril FP	Tau fibril ThT	Gal4-VP16 FLuc
CCCOc1ccc(CN(CCC#N)C(=S)NC(=O)c2ccccc2)cc1	0.316µM*	-6.3%	-12.2%	3.0%	0.562µM*
COc1cccc(-c2nc(SCC(=O)NC3CCCC3)c(-c3ccccc3)[nH]2)c1	.	25.1µM*[quencher]	?	-14.8%	.
COc1ccc(CCNC(=O)C2CCN(c3nc4ccccc4nc3C(F)(F)F)CC2)cc1OC	.	-10.5%	-6.8%	-7.0%	.
O=C(CSCc1ccc(Cl)cc1)Nc1nccs1	14.1µM*	-5.2%	-5.6%	-7.2%	0.1%
Cc1cc(N/N=C2/CCCc3ccccc32)nc2ccccc12	2µM*	-29.8%	3.5%	?	11.2µM*
COC(=O)C1=C[C@@H](C(=O)OC)C2C3=C(C(=O)[C@@]2(C)NC(=O)c2ccccc2)[C@H](C)n2c(=O)n(C)c(=O)n2[C@@H]3C1 (some centres not stated)	-9.4%	.	.	.	7.7%
Cn1c(=O)oc2cc(S(=O)(=O)NCCC(=O)Nc3ccc(F)cc3F)ccc21	.	-8.5%	-1.0%	-6.9%	.
CCC(=O)Nc1cccc(C(=O)/C=C/c2cccs2)c1	?	-13.5%	-0.5%	?	?
C/C(=N/NC(=O)c1cccc(C)c1)c1c(O)cc(C)oc1=O	?	-8.4%	3.0%	?	3.55µM*
COc1ccc2nc(Cl)c(/C=N/Nc3ccccn3)cc2c1	11.2µM*	-18.9%	-2.7%	?	?
C=CC1=C(C)C2=NC1=CC1=NC(=CC3=NC(=CC4=NC(=C2)C(C)=C4CCC(=O)O)C(CCC(=O)O)=C3C)C(C=C)=C1C.[Zn]	11.6%	14.1µM*[quencher]	20µM*	6.31µM*	-17.2%
CC(C)CC1NC(=S)N(Cc2ccccc2)C1=O (configuration not stated)	?	-8.7%	-7.3%	-5.9%	-16.3%
CCOC(=O)c1c[nH]c(=S)n1C	11.2µM*	-17.9%	-21.7%	-3.1%	-1.5%
Cn1c(-n2cccc2)c(-c2c(-c3ccccc3)[nH]c3c2c(=O)[nH]c(=O)n3C)c(=O)[nH]c1=O	.	-13.3%	-0.9%	-11.5%	.
O=C(CNc1cccc2ccccc12)N/N=C/C(Br)=C/c1ccccc1	-1.1%	14.1µM*[quencher]	0.9%	?	-16.5%
C#CCn1c(=O)c2c(nc(/C=C/c3cccc(OC)c3)n2C)n(CCCO)c1=O	23.4%	.	.	.	-0.9%
Cc1sccc1/C=N/NC(=O)c1cccc2ccccc12	11.2µM*	0.6%	-12.5%	2.0%	?
CCOC(=O)CNC(=O)c1sc(NC(=O)c2cccc(F)c2)nc1C	-2.2%	-4.0%	-4.0%	-5.3%	0.3%
COC(=O)Cc1ccc(NC(=S)NC(C)(C)C)cc1	?	-9.6%	-8.8%	-6.4%	-13.5%
CNC(=S)N/N=C/c1ccc(OCC(=O)Nc2c(C)cc(C)cc2C)c(OC)c1	14.1µM*	-4.1%	2.7%	?	12.6µM*
CCN(CC)CCN(C(=O)CCS(=O)(=O)c1ccccc1)c1nc2cc(C)cc(C)c2s1	20µM*	.	.	.	-29.0%
Cn1c(-c2c(N)n(CCc3ccccc3)c3nc4ccccc4nc23)nc2ccccc21	?	12.6µM*[quencher]	8.9%	?	12.6µM*
Cc1ccc(CCNC(=O)C2CCN(Cc3nc(-c4ccccc4C)oc3C)CC2)cc1	.	-4.6%	1.5%	-9.2%	.
NS(=O)(=O)c1ccc(Nc2nc(-c3ccc(O)cc3O)cs2)cc1	18.2%	14.1µM*[quencher]	9.4%	6.31µM*	19.6%
Cn1c(Cc2ccccc2)n[nH]c1=S	?	11.8%	6.1%	12.6%	-28.3%
SMILES	RORg inh	Tau fluor cs	Tau fibril FP	Tau fibril ThT	Gal4-VP16 FLuc
CCC(C)NC(=O)c1ccc(NC(=O)C2=C(C)OCCS2)cc1 (configuration not stated)	3.5%	.	.	.	3.2%
CCOC(=O)c1c(C)[nH]c(N=Nc2cc(C(=O)O)cc(C(=O)O)c2)c1C	-14.5%	-4.9%	-0.9%	?	-11.8%
O=S(=O)(Nc1nc2ccccc2nc1Nc1cccc(S(=O)(=O)N2CCCCC2)c1)c1ccccc1	?	?	-10.9%	?	12.6µM*
CCOC(=O)C1=NN(C(=O)c2cccc(Br)c2)C(O)(C(C)(C)C)C1 (configuration not stated)	14.1µM*	-5.0%	-2.5%	-3.7%	?
CCn1ncc(/C=N\NC(=O)c2csc3ccccc23)c1C	10µM*	-9.8%	-8.8%	-14.5%	?
O=C(NC(=S)NCCO)c1sc2ccccc2c1Cl	11.2µM*	8.8%	4.5%	8.4%	-19.4%
O=C1/C(=C/c2ccncc2)SC(=S)N1Cc1ccccc1	1.5%	-24.1%	-0.8%	?	-16.5%
Cc1ccc2oc(/N=C(\N)NC(=O)C(C)(C)C)nc2c1	0.0501µM*	-13.4%	-7.9%	-14.4%	0.447µM*
Oc1c(C(Nc2cccc(C(F)(F)F)c2)c2ccncc2)ccc2cccnc12 (configuration not stated)	3.98µM*	-5.1%	9.8%	?	5.62µM*
O=C(Cc1cccc2ccccc12)N/N=C/c1ccc(O)c([N+](=O)[O-])c1	16.9%	-19.0%	6.7%	?	5.0%
Cc1ccc(C(=O)Nc2ccccc2N2CCCCC2)cc1	-0.5%	.	.	.	-1.4%
C[C@@](N)(C(=O)O)c1ccc(S(=O)(=O)O)cc1	5.8%	-11.4%	3.1%	-11.0%	-11.9%
CCc1ccc(-c2nc(CSCC(=O)NC3CC3)c(C)o2)cc1	2µM*	.	.	.	?
CN(CC(=O)Nc1ccncc1)S(=O)(=O)c1ccc(Br)cc1	6.5%	-6.3%	-4.9%	-9.4%	-8.3%
O=C(COc1ccc(Cl)cc1)NNC(=O)c1ccccn1	10µM*	-0.3%	-7.3%	-0.8%	?
COc1ccc(-c2nc3cnc(Nc4cccc(OC)c4)nc3n(Cc3cccs3)c2=O)cc1	11.1%	.	.	.	-0.1%
O=C(Nc1ccccn1)C(=O)Nc1ccccn1	10µM*	-14.0%	-3.3%	-13.6%	12.6µM*
COc1ccc(OC)c(NC(=S)N2CCN(C/C=C/c3ccccc3)CC2)c1	2.82µM*	-17.4%	6.4%	-10.3%	0.7%
O=C1C(=O)N(C2CCN(C(=O)c3cccc(Cl)c3)CC2)CCN1Cc1ccc(F)cc1	.	-3.0%	1.5%	-1.9%	.
COc1ccc(/C=C/C(=O)c2cc3cccc(OC)c3oc2=O)cc1	29.5%	-21.8%	13.7%	7.08µM*	-4.2%
O=C(O)c1ccc(Nc2nc(-c3cc4ccccc4oc3=O)cs2)cc1O	21.7%	?	0.6%	7.94µM*	-17.9%
COc1ccc(N(C)S(=O)(=O)c2ccc3c(c2)NC(=O)CO3)c(OC)c1	-19.0%	.	.	.	-4.1%
